Broadly, the AC50 is the concentration giving half of the maximal activity seen.

Activity calls are given as the source filed them. The calls were made as follows: active = hit-call score of the fitted dose curve at least 0.9, where 1 is the maximum; inactive = score below 0.9.

Read-out in this assay: NAD(P)H dehydrogenase [quinone] 1 (NQO1), NQO1 (gene 1728)
Nature of the assay: LTEA_HepaRG_NQO1: Life Technologies and Expression Analysis (LTEA) Assay for NAD(P)H dehydrogenase [quinone] 1 (NQO1) using HepaRG (AID 2283526). Particulars: mRNA level, 48 h; actives raise or lower the signal. How it is done: LTEA_HepaRG is a cell based, multiplexed-readout assay that uses HepaRG, a human liver cell line, with measurements taken at 48 hours after chemical dosing on a 96-well plate.LTEA_HepaRG_NQO1 is one of 102 assay component(s) measured in the LTEA HepaRG cell culture assay. It is a marker of Diseases associated with NQO1 include Tardive Dyskinesia and Childhood Leukemia.Data from the assay component LTEA_HepaRG_NQO1 was analyzed into 1 endpoint. This assay endpoint, LTEA_HepaRG_NQO1, was analyzed with bidirectional fitting relative to DMSO as the negative control and baseline of activity. Using a type of inducible reporter, measures of mRNA induction for gain or loss-of-signal activity can be used to understand regulation of transcription factor activity. To generalize the intended target to other relatable targets, this assay endpoint is annotated to the oxidoreductase intended target family, where the subfamily is quinone-acceptor.
A total of 1060 chemcials from the ToxCast library were tested in eight-point concentration-response experiments. Cell culture and cytotoxicity assays were conducted at Thermo Fisher Scientific's Custom Services facility (Madison, WI). A single lot of human HepaRG cells (Thermo Fisher Scientific, Frederick, MD) was used for the cell culture experiments. 96-well format collagen type I coated plates of human HepaRG cells were prepared using established methods. Briefly, cryopreserved HepaRG cells were thawed, plated at a density of approximately 100,000 cells/well in HepaRG Thaw, Plate, and General Purpose media (HPRG770, Thermo Fisher Scientific), and incubated for 48 hours. 0.5% DMSO was selected as vehicle control to balance the requisite need of DMSO in HepaRG cultures to maintain differentiation (for example, baseline metabolism, proportions of hepatocytes vs. cholangiocytes), while enabling further hepatic receptor pathway activation (for example, PXR and CAR) in response to chemical exposure. 48 hours after plating, the culture medium was replaced with HepaRG Serum-Free Incudtion Media. Cells were exposed to each test chemical in duplicate and maintained in CO2 incubators for another 48 hours. Chemical plates were thawed to room temperature and 200x concentrations of treatment groups were prepared. 8-point conentration-reponse curves were made with the highest exposure at 100 uM, followed by half-log dilutions, all in 0.5% DMSO. Each test plate contained variouse controls, induction positive controls (1mM phenobarbital), cytotoxicity positive controls ([…] aflatoxin B1), vehicle controls (0.5% DMSO), and total lysis controls (0.5% DMSO). Cell morphology images were taken using an Essen IncuCyte FLR automated microscope, with six 96-well plates imaged in about 24 minutes. Images were captured and exported and JPEG files. Spent culture media was transfered to black-well plates for the LDH assay, and remaining media was sorted at -80 C for later use. Cells were treated with RLT buffer and frozen until shipped for gene expression analysis. Total RNA was isolated from the cell suspension in 75 uL of Buffer RLT (Qiagen, Germantown, MD 20874) by Quintiles/Expression Analysis (Durham, NC) using a custom isolation procedure. Total RNA from each plate well was transferred to a preamplification plate. Fluidigm's 96.96 Dynamic ArrayTM (Fluidigm, Amsterdam, the Netherlands) technology was used for gene expression analyses by quantitative reverse transcription polymerase chain reaction (qRT-PCR, performed by Quintiles/Expression Analysis, Durham, NC)89. Standard TaqManTM Assays (Applied Biosystems/ThermoFisher Scientific, Foster City, CA) were used to assess the expression of 93 genes selected based on their selectivity and sensitivity to important hepatic receptors known to be modulated by environmental chemicals; importance in human hepatocyte functionality; and hepatotoxicity. […]
In the case of `CCCCN1C(=O)[C@@H]([C@H](O)C2CCCCC2)NC(=O)C12CCN(Cc1ccc(Oc3ccc(C(=O)O)cc3)cc1)CC2`, the AC50 was 4.6 µM (active).

For the compound `CCCC(CCC)C(=O)O`, the call was inactive.

Take `NC(=O)NN=Cc1ccc([N+](=O)[O-])o1`: the AC50 is 11.4 µM (active).

With `CCCCCOC(C)=O`, the outcome was inactive.

As for `c1ccc2ncccc2c1`, the compound was classed as inactive.

For the compound `O=C(O)c1cccc(C(=O)O)c1`, the compound was classed as inactive.

As to `O=S(=O)(O)c1ccc(N=Nc2c(O)ccc3cc(S(=O)(=O)O)ccc23)cc1`, the compound was classed as inactive.

As to `CCCCCCCCN(C)C`, the outcome was inactive.

Turning to `Cc1nccn1-c1ccc(Sc2cccc(C3(C(N)=O)CCOCC3)c2)cc1`, the half-maximal activity concentration (AC50) is 18.6 µM (active).

For the compound `CCCCCCCCCC`, the outcome was inactive.

On to `Nc1ccn([C@@H]2O[C@H](CO)[C@@H](O)[C@@H]2O)c(=O)n1`, for which the outcome was inactive.

In the case of `O=C(O)c1ccc2c(c1)nc(C(=O)NC1CCN(C3CC3)CC1)n2Cc1cc(-c2ccc(Cl)s2)on1`, the result was inactive.

With `Cn1c(=O)c2[nH]cnc2n(C)c1=O`, the call was inactive.

Turning to `C=CCc1cc(S(=O)(=O)c2ccc(O)c(CC=C)c2)ccc1O`, the outcome was inactive.

For `NC(=O)N(O)[C@@H]1COc2cc(OCc3ccccc3)ccc21`, the call was inactive.

`O=S1(=O)CCCO1`: the outcome was inactive.

For `CCCCCCCCCCCCCCO`, the call was inactive.

In the case of `CCOC(N)=O`, the compound was called inactive.

`O=C(O)c1cccc(C[C@@H]2COc3ccc(OCc4nc5cc(F)ccc5s4)cc3[C@@H]2O)c1`: the compound was called inactive.

Turning to `CC(C)CC(C)O` (stereo not given), the result was inactive.

`OCC(CO)(CO)CO`: the result was inactive.

In the case of `OCCOCCOCCO`, the outcome was inactive.

With `O=C(O)[C@H](O)[C@@H](O)C(=O)O`, the outcome was inactive.

Turning to `OC[C@H]1O[C@@](CO)(O[C@H]2O[C@H](CO)[C@@H](O)[C@H](O)[C@H]2O)[C@@H](O)[C@@H]1O`, the call was inactive.

Consider `OCCNCCO`, for which the call was inactive.

On to `CC(C)CCCCCCOC(=O)C1CCCCC1C(=O)OCCCCCCC(C)C` (stereo not given), for which the compound was called inactive.

On to `Cc1nc(-c2ccccn2)ncc1C(=O)Nn1cc(C)c2cc(F)ccc21`, for which the outcome was inactive.

In the case of `CCCc1ccccc1`, the call was inactive.

Regarding `CCCCC(CC)C(=O)OCCOCCOCCOC(=O)C(CC)CCCC` (stereo not given), the result was inactive.

`CC(C)c1nnc2ccc(-c3ocnc3-c3cc(F)ccc3F)cn12`: the outcome was inactive.

With `CCCCCCOC(=O)CC(CC(=O)OCCCCCC)(OC(=O)CCC)C(=O)OCCCCCC`, the compound was classed as inactive.

Take `COS(C)(=O)=O`: the outcome was inactive.

As to `c1ccc2cc3ccccc3cc2c1`, the outcome was inactive.

As for `NC(N)=O`, the outcome was inactive.

For `c1ccc2c(c1)-c1cccc3c1c-2cc1ccccc13`, the compound was classed as inactive.

With `CCc1ccc(O)c(C(C)(C)C)c1`, the compound was classed as inactive.

For `CCn1nc(C)c2c1C(=O)NCC(c1ccc(O)cc1)=N2`, the compound was classed as inactive.

Turning to `COCc1nnc(-c2ccc[n+]([O-])c2)n1-c1c(Cl)c(Cl)cc2[nH]c(=O)c(=O)[nH]c12`, the call was inactive.

`Cc1ccc(S(=O)(=O)NC(=O)NN2CCCCCC2)cc1`: the outcome was inactive.

As for `CC(=O)c1ccccc1`, the compound was called inactive.

Values taken from PubChem BioAssay (EPA / NIEHS).
